Assay results as given in PubChem BioAssay.
Active and inactive are the calls of the source.

Tests used:
[1] = binders of probe aFSTL3 on microarray, primary screen, stem cell growth factor project, biochemical, small-molecule microarray, fluorescence 635/667 (AID 1064); details: higher = more signal;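 also: measures binding of the biotinylated anti-FSTL3 antibody to printed compounds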
[2] = binders from COS7 lysate, DM2A8 probe, primary screen, torsin A project, cell lysate, small-molecule microarray, fluorescence 635/667 (AID 1065); details: higher = more signal, COS7 lysate expressing mutant human TOR1A
[3] = binders of probe aFGF2 on microarray, primary screen, stem cell growth factor project, biochemical, small-molecule microarray, fluorescence 635/667 (AID 1067); details: higher = more signal;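 also: measures binding of biotinylated aFGF2 protein to printed compounds on slides; z-score merges feature fluorescence and signal-to-noise across triplicate slides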
[4] = binders of probe aFGF10 on microarray, primary screen, stem cell growth factor project, biochemical, small-molecule microarray, fluorescence 635/667 (AID 1071); details: higher = more signal;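 also: score merges 667 nm spot intensity and signal to noise from triplicate slides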
[5] = target: Neurogenic locus notch homolog protein 2 (Homo sapiens) (UniProt Q04721); test: Notch2 binders on small-molecule microarrays, primary screen, biochemical, small-molecule microarray, 635 nm fluorescence, stem cell growth factors (AID 1073); details: Notch2 binding, higher = more signal
Chain of Neurogenic locus notch homolog protein 2 (Homo sapiens) (Q04721 whole entry, looked up, canonical isoform): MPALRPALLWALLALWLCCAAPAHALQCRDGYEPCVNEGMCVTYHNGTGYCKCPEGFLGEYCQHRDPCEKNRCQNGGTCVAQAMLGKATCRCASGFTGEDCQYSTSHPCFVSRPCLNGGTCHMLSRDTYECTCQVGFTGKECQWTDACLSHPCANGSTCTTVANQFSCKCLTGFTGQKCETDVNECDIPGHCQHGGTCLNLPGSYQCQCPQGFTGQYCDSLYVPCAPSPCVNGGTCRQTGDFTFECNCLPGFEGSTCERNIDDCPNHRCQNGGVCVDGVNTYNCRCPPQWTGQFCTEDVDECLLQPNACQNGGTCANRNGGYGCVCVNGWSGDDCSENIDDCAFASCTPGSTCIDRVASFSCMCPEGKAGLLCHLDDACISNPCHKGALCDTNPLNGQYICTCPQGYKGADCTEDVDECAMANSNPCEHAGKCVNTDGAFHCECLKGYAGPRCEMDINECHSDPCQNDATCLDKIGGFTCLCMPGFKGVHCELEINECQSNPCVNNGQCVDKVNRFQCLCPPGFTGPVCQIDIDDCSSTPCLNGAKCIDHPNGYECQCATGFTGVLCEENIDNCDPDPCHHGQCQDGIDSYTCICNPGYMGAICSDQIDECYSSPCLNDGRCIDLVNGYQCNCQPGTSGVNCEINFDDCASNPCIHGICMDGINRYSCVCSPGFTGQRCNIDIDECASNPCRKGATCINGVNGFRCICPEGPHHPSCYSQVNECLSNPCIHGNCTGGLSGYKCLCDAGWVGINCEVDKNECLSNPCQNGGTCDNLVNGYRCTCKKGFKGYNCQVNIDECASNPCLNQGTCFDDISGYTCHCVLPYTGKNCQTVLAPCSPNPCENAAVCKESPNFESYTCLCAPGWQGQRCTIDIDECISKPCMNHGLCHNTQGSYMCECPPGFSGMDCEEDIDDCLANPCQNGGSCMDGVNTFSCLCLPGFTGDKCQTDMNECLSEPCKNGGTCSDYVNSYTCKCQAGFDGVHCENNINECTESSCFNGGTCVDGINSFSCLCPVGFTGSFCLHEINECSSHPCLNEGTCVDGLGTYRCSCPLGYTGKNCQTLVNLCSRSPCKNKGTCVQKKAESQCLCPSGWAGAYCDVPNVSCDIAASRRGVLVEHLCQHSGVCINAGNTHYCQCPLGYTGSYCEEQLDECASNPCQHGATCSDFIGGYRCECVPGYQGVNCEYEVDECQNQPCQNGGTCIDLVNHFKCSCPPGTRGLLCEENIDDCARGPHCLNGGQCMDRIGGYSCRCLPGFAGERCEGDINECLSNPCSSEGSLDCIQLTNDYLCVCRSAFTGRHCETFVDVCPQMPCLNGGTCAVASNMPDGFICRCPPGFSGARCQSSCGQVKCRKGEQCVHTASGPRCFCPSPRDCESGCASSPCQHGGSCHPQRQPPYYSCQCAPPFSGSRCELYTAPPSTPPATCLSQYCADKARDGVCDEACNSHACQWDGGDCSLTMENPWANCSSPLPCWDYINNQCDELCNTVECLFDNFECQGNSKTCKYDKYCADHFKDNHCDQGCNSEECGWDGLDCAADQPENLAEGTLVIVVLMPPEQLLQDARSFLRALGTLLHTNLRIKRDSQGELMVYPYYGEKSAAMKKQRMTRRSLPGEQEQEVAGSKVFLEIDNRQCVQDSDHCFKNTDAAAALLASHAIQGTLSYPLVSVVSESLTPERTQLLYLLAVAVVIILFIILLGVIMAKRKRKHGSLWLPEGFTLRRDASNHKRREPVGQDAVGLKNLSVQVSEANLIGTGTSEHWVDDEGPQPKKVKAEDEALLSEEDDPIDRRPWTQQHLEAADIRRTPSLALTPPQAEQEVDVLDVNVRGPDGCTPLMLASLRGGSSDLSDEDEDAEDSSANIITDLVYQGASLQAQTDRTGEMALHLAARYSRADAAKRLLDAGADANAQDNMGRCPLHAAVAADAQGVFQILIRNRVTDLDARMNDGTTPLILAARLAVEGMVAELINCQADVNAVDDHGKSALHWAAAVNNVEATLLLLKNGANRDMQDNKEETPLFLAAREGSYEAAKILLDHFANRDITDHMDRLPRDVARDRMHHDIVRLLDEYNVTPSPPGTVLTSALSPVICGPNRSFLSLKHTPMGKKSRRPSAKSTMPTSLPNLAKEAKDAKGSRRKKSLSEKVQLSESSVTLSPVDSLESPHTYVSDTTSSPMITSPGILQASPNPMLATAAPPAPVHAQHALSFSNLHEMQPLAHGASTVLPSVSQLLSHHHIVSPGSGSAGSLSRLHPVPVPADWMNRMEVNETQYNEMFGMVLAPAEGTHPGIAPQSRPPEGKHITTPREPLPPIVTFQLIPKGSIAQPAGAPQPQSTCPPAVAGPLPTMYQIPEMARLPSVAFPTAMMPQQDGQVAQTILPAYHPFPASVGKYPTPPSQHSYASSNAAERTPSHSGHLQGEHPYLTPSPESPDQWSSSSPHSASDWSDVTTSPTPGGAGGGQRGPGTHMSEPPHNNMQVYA

[6] = target: Pro-neuregulin-1, membrane-bound isoform (Homo sapiens) (UniProt Q02297); test: NRG1 binders on small-molecule microarrays, primary screen, psychiatric disease protein project, biochemical, small-molecule microarray, fluorescence 635/667 (AID 1075); details: NRG1 binding, 635 nm fluorescence, higher = more signal;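 also: score combines 667 nm spot fluorescence with signal to noise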
Chain of Pro-neuregulin-1, membrane-bound isoform (Homo sapiens) (Q02297 whole entry, looked up, the tested form may be a part, canonical isoform): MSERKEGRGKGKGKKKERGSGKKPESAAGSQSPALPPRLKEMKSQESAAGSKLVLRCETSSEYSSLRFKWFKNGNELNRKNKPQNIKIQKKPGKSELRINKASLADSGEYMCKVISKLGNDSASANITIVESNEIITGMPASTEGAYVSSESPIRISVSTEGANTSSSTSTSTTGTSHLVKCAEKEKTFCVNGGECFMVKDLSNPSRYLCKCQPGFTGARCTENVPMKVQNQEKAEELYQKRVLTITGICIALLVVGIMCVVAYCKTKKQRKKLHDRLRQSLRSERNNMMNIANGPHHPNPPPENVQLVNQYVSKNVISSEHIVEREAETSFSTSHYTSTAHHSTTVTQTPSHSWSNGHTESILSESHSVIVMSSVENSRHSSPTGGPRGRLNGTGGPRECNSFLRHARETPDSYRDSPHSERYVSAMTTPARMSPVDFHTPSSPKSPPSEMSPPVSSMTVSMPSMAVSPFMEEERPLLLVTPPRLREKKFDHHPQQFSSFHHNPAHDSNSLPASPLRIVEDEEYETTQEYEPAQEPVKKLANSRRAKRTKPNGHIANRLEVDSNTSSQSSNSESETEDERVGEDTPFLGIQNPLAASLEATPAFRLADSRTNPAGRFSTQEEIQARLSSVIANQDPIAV

[7] = tested on: Neuregulin-1 EGF-like domain; test: binders of neuregulin-1 EGF-like domain, primary screen, biochemical, small-molecule microarray, 635 nm fluorescence (AID 1081); details: small-molecule microarray binding, higher = more signal;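 also: binding of the protein to compounds printed on small-molecule microarray slides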
[8] = FRG1 promoter luciferase signal modulators, primary screen, FRG1 inhibition for FSHD, cell-based, C2C12 myotubes, firefly/Renilla luciferase, luminescence (AID 1084); details: higher = more signal, called active from +8 up or from −8 down
[9] = binders of probe aFST on microarray, primary screen, stem cell growth factor project, biochemical, small-molecule microarray, fluorescence 635/667 (AID 1086); details: higher = more signal;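 also: score merges 667 nm fluorescence with signal-to-noise of each printed compound spot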
[10] = binders of probe aHhip on microarray, primary screen, stem cell growth factor project, biochemical, small-molecule microarray, fluorescence 635/667 (AID 1087); details: higher = more signal;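 also: score merges spot fluorescence at 667nm with spot signal to noise ratio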
[11] = tested on: PRMT1 (protein arginine N-methyltransferase 1); test: PRMT1 binders on small-molecule microarrays, primary screen, biochemical, small-molecule microarray, 635 nm fluorescence (AID 1088); details: small-molecule microarray binding, higher = more signal;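 also: binding of Prmt1 protein to compounds spotted on small-molecule microarray slides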
[12] = yeast growth modulation, basal conditions, primary screen, YJM789 clinical isolate, OD600, 24 h (AID 1089);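 also: growth of clinical yeast isolate S. cerevisiae YJM 789 seeded 1000 cells per well; test concentration not given here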; details: S. cerevisiae YJM789 growth, higher = more signal, called active from +8 up or from −8 down
[13] = fission yeast growth modulation, primary screen, strain 972, OD600, 24 h, no modulator (AID 1090);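 also: basal condition with compound alone and no growth modifier present; test concentration not given here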; details: S. pombe 972 growth, higher = more signal, called active from +8 up or from −8 down
[14] = S. cerevisiae growth modulation with rapamycin, primary screen, strain BY4716, OD600, 96 h (AID 1091); details: higher = more signal, called active from +8 up or from −8 down; also: test concentration not given here
[15] = target: Torsin-1A-interacting protein 2 (Homo sapiens) (UniProt Q8NFQ8); test: LULL1 binders on small-molecule microarray, primary screen, cell lysate, human LULL1 lysate, 635/667 nm fluorescence (AID 1092); details: hLULL1 lysate binding, 635 nm fluorescence, higher = more signal;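 also: probe is lysate of COS7 cells overexpressing human LULL1; score merges per-feature 667 nm fluorescence with signal-to-noise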
Chain of Torsin-1A-interacting protein 2 (Homo sapiens) (Q8NFQ8 whole entry, looked up): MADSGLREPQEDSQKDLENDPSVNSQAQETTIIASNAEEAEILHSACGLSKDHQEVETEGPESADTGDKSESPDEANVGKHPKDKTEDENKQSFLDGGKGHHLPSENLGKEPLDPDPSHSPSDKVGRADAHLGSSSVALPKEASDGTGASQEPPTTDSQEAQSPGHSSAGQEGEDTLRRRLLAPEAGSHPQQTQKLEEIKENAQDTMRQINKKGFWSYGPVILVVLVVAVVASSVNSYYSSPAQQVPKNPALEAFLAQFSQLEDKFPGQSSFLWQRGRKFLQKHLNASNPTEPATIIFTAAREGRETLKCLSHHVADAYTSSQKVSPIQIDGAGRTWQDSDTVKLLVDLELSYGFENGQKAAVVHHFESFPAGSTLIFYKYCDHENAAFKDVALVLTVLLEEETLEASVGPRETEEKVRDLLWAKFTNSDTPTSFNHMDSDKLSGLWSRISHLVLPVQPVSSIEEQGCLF

[16] = E. coli growth modulation, two-sided OD650, primary screen, E. coli filamentation project, strain DRC41, 24 h (AID 1093); details: OD650, 24 h, higher = more signal, called active from +8 up or from −8 down;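 also: MC1000 strain lacking acrAB efflux and sulA so SOS filamentation is blocked; test concentration not given here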
[17] = small-molecule microarray binders of probe aLefty2, primary screen, biochemical, biotinylated probe, 635/667 nm fluorescence (AID 1094); details: higher = more signal;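 also: score merges spot fluorescence near 667 nm with spot signal-to-noise ratio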
[18] = tested on: Noggin (protein binding on small-molecule microarray); test: Noggin binders on small-molecule microarray, primary screen, biochemical, 635/667 nm fluorescence (AID 1095); details: 635 nm fluorescence, higher = more signal;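 also: score merges 667 nm feature fluorescence with signal to noise over triplicate slides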
[19] = target: Neurogenic locus notch homolog protein 3 (Homo sapiens) (UniProt Q9UM47); test: NOTCH3 binders on small-molecule microarray, primary screen, biochemical, 635/667 nm fluorescence (AID 1096); details: NOTCH3 binding, 635 nm fluorescence, higher = more signal
[20] = small-molecule microarray binders of probe aEGFR, primary screen, biochemical, biotinylated probe, 635/667 nm fluorescence (AID 1097); details: higher = more signal;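 also: probe is a biotinylated anti-EGFR antibody binding compounds printed on slides; score combines fluorescence near 667 nm and signal to noise of each spot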

SMILES | composite z-score [1] | composite z-score [2] | composite z-score [3] | composite z-score [4] | composite z-score [5] | composite z-score [6] | composite z-score [7] | z-score [8] | composite z-score [9] | composite z-score [10] | composite z-score [11] | z-score [12] | z-score [13] | z-score [14] | composite z-score [15] | z-score [16] | composite z-score [17] | composite z-score [18] | composite z-score [19] | composite z-score [20]
COc1ccc([Si](C)(C)[C@H]2[C@H](CC(=O)N3Cc4ccccc4C[C@H]3CO)O[C@@]3(C(=O)N(Cc4ccc(N5CCOC5=O)cc4)c4ccccc43)[C@@H]2C)cc1 | -0.315 | 0.443 | -0.0583 | 0.345 | 0.236 | 0.744 | 1.1 | -4.08 (inactive) | 0.315 | -0.0296 | 1.57 | -1.31 (inactive) | -0.053 (inactive) | 2.17 (inactive) | 1.25 | -0.167 (inactive) | -0.123 | 1.46 | 1.11 | -0.022
COC(=O)C1=CC(CCCO)=CC(c2cccs2)N(C)C=C1C(=O)OC (stereo not given) | 0.0256 | -0.106 | -0.0737 | -0.379 | -0.324 | 1.08 | 1.33 | -0.656 (inactive) | -0.0824 | -0.0994 | 0.0782 | 0.112 (inactive) | 0.009 (inactive) | 0.241 (inactive) | 1.6 | 0.39 (inactive) | 0.0099 | -0.561 | 0.275 | -0.0034
CCCCC(CC)C(O)C1C=CC2C(=O)N(C)C(=O)C2N1Nc1ccccc1 (stereo not given) | -0.245 | 0.0145 | -0.0454 | 0.264 | 0.846 | 0.517 | 1.16 | -0.373 (inactive) | 0.388 | -0.0994 | 1.36 | 0.307 (inactive) | -0.592 (inactive) | 0.695 (inactive) | 2.87 | -0.931 (inactive) | -0.121 | 0.123 | 1.03 | -0.154
[N-]=[N+]=Nc1ccccc1C[C@]1(C(=O)N2CCOCC2)COC(c2ccc(OCCCO)cc2)=N1 | -0.0495 | 0.713 | -0.0442 | 0.261 | 1.35 | 1.38 | 1.19 | 1.71 (inactive) | 1.28 | -0.0617 | 1.56 | -2.05 (inactive) | -5.79 (inactive) | -2.08 (inactive) | 3.51 | 1.91 (inactive) | 0.0446 | 0.182 | 1.06 | 0.0308
COCCOC(=O)N1C(=O)[C@@]2(c3cc(C#CC4=CCCCC4)ccc31)[C@H](c1ccccc1OCCO)N1[C@H](c3ccccc3)[C@H](c3ccccc3)OC(=O)[C@H]1[C@@H]2C(=O)N1CCN(c2ncccn2)CC1 | -0.463 | 0.434 | -0.0536 | 0.538 | 1.07 | 0.373 | 1.13 | -0.624 (inactive) | 0.469 | -0.321 | 1.57 | 0.218 (inactive) | -0.377 (inactive) | 2.44 (inactive) | 0.456 | 1.05 (inactive) | -0.142 | 0.729 | 1.12 | -0.067
